Several values for one entry are separate records, joined by “and”; a condition that tells them apart may be missing. Equal values may be shown once. About 83,000 compounds went through this panel and 20% of them were active in at least one assay; those are over-represented in the sample as a whole.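 For each line, cells grew in 96-well plates with the test compound present at a single concentration for 48 hours.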 Values without a mark were called inactive. Activity calls are given as the source filed them.
The compounds below were run on IGROV1 ovarian (assay: NCI-60 one-dose screen, 48 h (100 = growth as untreated, 0 = no growth, -100 = all killed)). Conditions: 1 µM.
Protocol: Growth inhibition of the IGROV1 human tumor cell line is measured as a screen for anti-cancer activity. Cells are grown in 96 well plates and exposed to the test compound for 48 hours. Compounds are tested at a single concentration, which is 10^-5 M for most compounds. The reported endpoint is percent growth (GI% or GIPRCNT), where numbers from 0 - 100% represent growth inhibition, and numbers from -100% - 0 represent cell death. For example, a value of 40 represents 60% growth inhibition. A value of 0 means no net growth occurred over the course of the experiment. A value of -40 indicates 40% of cells at the beginning of the experiment died by the end of the experiment. A value of -100 means all cells are dead at the end of the experiment.
NCI-60 Human Tumor Cell Lines Screen was performed using the standard one-dose NCI protocol, which is described in more detail at https://dtp.cancer.gov/discovery_development/nci-60/default.htm.
Compounds with GIPRCNT values below 10 were considered active. Activity score was based on GIPRCNT using the following formula: […]
Score is 0 for GIPRCNT values of 100 or above, 50 for GIPRCNT values of 0, and 100 for GIPRCNT values of -100.

**Q.** For `CC/C(=C(\c1ccc(O)cc1)c1ccc(OCCN(C)C(=O)COCCNC(=O)Cc2ccc3c(c2)CN([C@@H]2CCC(=O)NC2=O)C3=O)cc1)c1ccccc1`, which growth is on record?
**A.** 38.5%

Same assay, conditions: 10 µM

**Q.** Which growth does the source give for `CC/C(=C(\c1ccc(O)cc1)c1ccc(OCCN(C)C(=O)COCCNC(=O)Cc2ccc3c(c2)CN([C@@H]2CCC(=O)NC2=O)C3=O)cc1)c1ccccc1` here?
**A.** 9.45% (active)

Same assay, conditions: 10 µM unless noted

**Q.** Which growth does the source give for `Cn1cc(-c2cc(N)n3nc(-c4c[nH]c5ccc(Cl)cc45)cc3n2)c2cc(Br)cnc21` here?
**A.** -49.3% (active)

**Q.** How did the growth turn out when `COc1c2c(c(Br)c3c1C(CCc1ccccc1)N(C)CC3)OCO2` (stereo not given) was run?
**A.** 19.5%

**Q.** `COC(=O)c1ccc(-c2c(-c3ccccc3)c(F)c3oc(C(=O)OC)c(N)c3c2-c2ccccc2)cc1` was tested. Which growth did it give?
**A.** 102%

**Q.** `CCCSc1nnc(-c2sc3nc4ccccc4n3c2C)o1` was tested. Which growth did it give?
**A.** 107%

**Q.** How did the growth turn out when `COc1ccc2[nH]c(=O)c(CSc3ccccc3Nc3nccc(-c4ccc(C(F)(F)F)cc4)n3)cc2c1` was run?
**A.** 59.8%

**Q.** `Cc1[nH]nc2ccc3nc(-c4cnn(CCO)c4)c4c(c3c12)CCCC4` was tested. Which growth did it give?
**A.** 44.5%

**Q.** For `Cn1cc(-c2cc3nc(-c4c[nH]c5ccccc45)cc(N)n3n2)c2ccccc21`, which growth is on record?
**A.** -77.5% (active)

**Q.** How did the growth turn out when `CNS(=O)(=O)N1CCc2c(Br)c3c(c(OC)c2C1CCc1ccccc1)OCO3` (stereo not given) was run?
**A.** -6.68% (active)

**Q.** With `COc1cc(/C=C/C(=O)c2ccc(S(=O)(=O)NCCNc3nc(N(C)C)nc(N4CCOCC4)n3)cc2)cc(OC)c1OC` as the compound, how does the growth read?
**A.** -55% (active)

**Q.** `COc1ccc(C(=O)c2c(N)c(C#N)cn2-c2ccc([N+](=O)[O-])cc2)cc1` was tested. Which growth did it give?
**A.** 109%

**Q.** How did the growth turn out when `CS(=O)(=O)c1ccc(-n2nc(C(=O)NCc3ccccc3)cc2-c2ccc(Cl)cc2)cc1` was run?
**A.** 95.9%

**Q.** `CC(=O)Nc1cccc(-n2c(COc3ccc(I)cc3)nc3ccccc32)c1` was tested. Which growth did it give?
**A.** 86.1% and 113%

**Q.** Which growth does the source give for `COc1ccc(-c2cc(C(=O)OCc3ccc(Br)cc3)nn2-c2ccc(S(C)(=O)=O)cc2)cc1OC` here?
**A.** 95.6%

**Q.** `CS(=O)(=O)Nc1cccc(-n2cnc3cc(-c4ccc(O)cc4)ccc32)c1` was tested. Which growth did it give?
**A.** 57.7%

**Q.** How did the growth turn out when `N#Cc1cc(-c2ccnc(Nc3ccc(N4CCN(C5COC5)CC4)cc3)n2)ccc1N1CCCC1` was run?
**A.** 55.3%

**Q.** For `CCOc1ccccc1[C@H]1C(C(=O)c2ccc(Cl)cc2)C2(N[C@@H]1c1ccccc1)C(=O)Nc1ccc(Br)cc12` (stereo not given in full), which growth is on record?
**A.** 1% (active)

**Q.** `Cc1ccc(N=Nc2c(N)nn3c(-c4cc5cc(Br)ccc5oc4=O)ccnc23)cc1` was tested. Which growth did it give?
**A.** 45.2%

**Q.** How did the growth turn out when `C[C@H](NC(=O)c1ccc2c(-c3ccc(C(F)(F)F)cc3)cccc2c1)c1ccccn1` was run?
**A.** 55.8%

**Q.** `N#C/C(=C1/C(=O)Nc2ccccc21)c1nnc(NC(=O)c2ccc(-n3c(=O)[nH]c4ccccc4c3=O)cc2)s1` was tested. Which growth did it give?
**A.** 38.7%

**Q.** Which growth does the source give for `COc1ccc(/C=C/c2nc3ccccc3c(=O)n2CC(=O)Nc2ccccc2)cc1` here?
**A.** 49.9%

**Q.** `CS(=O)(=O)Nc1cccc(-n2c(COc3ccc(OC(F)(F)F)cc3)nc3ccccc32)c1` was tested. Which growth did it give?
**A.** 56.4% and 111%

**Q.** How did the growth turn out when `O=C(NNC(=O)c1ccc(OCc2nc3ccc(Cl)cc3[nH]2)cc1)Nc1ccc(Cl)c(Cl)c1` was run?
**A.** 84.5%

**Q.** How did the growth turn out when `Cc1cc(=O)oc2cc(OCC(O)CNN3C(=O)c4cccc5c(N6CCN(C)CC6)ccc(c45)C3=O)ccc12` (stereo not given) was run?
**A.** 109%

**Q.** For `O=C1NC(=NC23CC4CC(CC(C4)C2)C3)N/C1=C\c1ccc2ncccc2c1`, which growth is on record?
**A.** 8.97% (active)

**Q.** `COc1ccc(/C=C/C(=O)c2ccc(OC)c(S(N)(=O)=O)c2)c(C(F)(F)F)c1` was tested. Which growth did it give?
**A.** 1.64% (active)

**Q.** With `C[C@H]1[C@@H](CC(=O)N[C@@H](Cc2coc3ccccc23)B(O)O)O[C@@H]2OC3(C)CC[C@H]4[C@H](C)CC[C@@H]1[C@@]24O3` as the compound, how does the growth read?
**A.** 9.89% (active)

**Q.** How did the growth turn out when `c1n[nH]cc1-c1nc2ccc3[nH]ncc3c2c2c1CC1(CCOCC1)CC2` was run?
**A.** 61.2%

**Q.** With `CN(C(=O)CN1C(=O)/C(=C/c2ccco2)SC1=S)C1CCS(=O)(=O)C1` (stereo not given) as the compound, how does the growth read?
**A.** 116%

**Q.** `C=CCn1c(O)c(N=Nc2nc(-c3cc4ccccc4oc3=O)cs2)c2ccccc21` was tested. Which growth did it give?
**A.** 23.9%

**Q.** For `O=C(N/N=C/c1ccc(Cl)cc1)c1ccc(OCc2nc3ccc(Cl)cc3[nH]2)cc1`, which growth is on record?
**A.** 15.4%

**Q.** Which growth does the source give for `CC1=C(C(=O)Nc2ccccc2)C(c2cccc3ccccc23)n2c(nc3ccccc32)N1` (stereo not given) here?
**A.** 68%

**Q.** How did the growth turn out when `COc1ccc(-c2cc(C(=O)N=Nc3c(O)[nH]c4ccc(Cl)cc34)c3ccccc3n2)cc1` was run?
**A.** -18.8% (active)

**Q.** `Nc1nn2c(-c3cc4cc(Br)ccc4oc3=O)ccnc2c1N=Nc1ccc(S(N)(=O)=O)cc1` was tested. Which growth did it give?
**A.** 93.1%

**Q.** With `Cc1cn(-c2cc(NC(=O)c3ccc(C)c(-n4cc(-c5cnc6cccnn56)nn4)c3)cc(C(F)(F)F)c2)cn1` as the compound, how does the growth read?
**A.** 88.7%

**Q.** With `CCN1CCN(Cc2ccc(C(=O)Nc3cccc(Nc4ccc5c(OC)cccc5n4)c3)cc2C(F)(F)F)CC1` as the compound, how does the growth read?
**A.** -83.6% (active)

**Q.** For `CN1CCc2c(sc3ncnc(N/N=C/c4cccc(Cl)c4Cl)c23)C1`, which growth is on record?
**A.** 10.6%

**Q.** With `CCOC(=O)/C(F)=C/C1CC1C(c1ccccc1)c1ccccc1` (stereo not given) as the compound, how does the growth read?
**A.** 90.8%

**Q.** `Cc1ccc(Cl)cc1NC(=O)N/C(N)=N/c1nc2ccccc2s1` was tested. Which growth did it give?
**A.** -4.38% (active)
